Reference: PubChem BioAssay (NCI)
Compounds without any hit were thinned out: in the full panel of roughly 83,000, 20% have a hit.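 Compound tested at a single concentration for 48 hours in 96-well plates; a percent growth value below 10 was scored as active.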 Active and inactive are the calls of the source.

Experiments:
Assay in all cases: NCI-60 one-dose screen, 48 h (100 = growth as untreated, 0 = no growth, -100 = all killed)
Details in all cases: 10 µM unless noted
SR leukemia = test system: SR leukemia
RPMI-8226 leukemia = test system: RPMI-8226 leukemia
OVCAR-8 ovarian = test system: OVCAR-8 ovarian
OVCAR-5 ovarian = test system: OVCAR-5 ovarian
OVCAR-4 ovarian = test system: OVCAR-4 ovarian
SK-OV-3 ovarian = test system: SK-OV-3 ovarian
IGROV1 ovarian = test system: IGROV1 ovarian
OVCAR-3 ovarian = test system: OVCAR-3 ovarian
HS 578T breast = test system: HS 578T breast
NCI/ADR-RES ovarian = test system: NCI/ADR-RES ovarian
T-47D breast = test system: T-47D breast
BT-549 breast = test system: BT-549 breast
MDA-MB-435 melanoma = test system: MDA-MB-435 melanoma
SW-620 colon = test system: SW-620 colon
MCF7 breast = test system: MCF7 breast
HCT-116 colon = test system: HCT-116 colon
HCC-2998 colon = test system: HCC-2998 colon
KM12 colon = test system: KM12 colon
MDA-MB-468 breast = test system: MDA-MB-468 breast

Measured: growth

CN(C)c1nc(NCCNS(=O)(=O)c2ccc(C(=O)/C=C/c3ccc(F)cc3)cc2)nc(N2CCOCC2)n1
active: SR leukemia -25.7% | RPMI-8226 leukemia -28.4% | IGROV1 ovarian -44.9% | BT-549 breast -24.8% | MDA-MB-435 melanoma 3.15% | SW-620 colon -48.6% | HCT-116 colon -96% | HCC-2998 colon -96.5% | KM12 colon -42.5% | MDA-MB-468 breast -36.6%
inactive: OVCAR-8 ovarian 42.3% | OVCAR-5 ovarian 96% | OVCAR-4 ovarian 64.5% | SK-OV-3 ovarian 82.5% | OVCAR-3 ovarian 64.1% | HS 578T breast 73.5% | NCI/ADR-RES ovarian 49.3% | T-47D breast 35.4% | MCF7 breast 17.8%

Cc1ccc(N=Nc2c(N)nn3c(-c4cc5ccccc5oc4=O)ccnc23)cc1
active: RPMI-8226 leukemia 9.76% | HCC-2998 colon -21.1%
inactive: SR leukemia 75.7% | OVCAR-8 ovarian 51.4% | OVCAR-5 ovarian 54.6% | OVCAR-4 ovarian 77.9% | SK-OV-3 ovarian 99.9% | IGROV1 ovarian 32.4% | OVCAR-3 ovarian 37.4% | HS 578T breast 62.6% | NCI/ADR-RES ovarian 27% | T-47D breast 55.7% | BT-549 breast 74.5% | MDA-MB-435 melanoma 55.9% | SW-620 colon 30.7% | MCF7 breast 26.6% | HCT-116 colon 11.1% | KM12 colon 31.3% | MDA-MB-468 breast 14.9%

Cn1cc(-c2cc3nc(-c4cn(C)c5ncc(Br)cc45)cc(N)n3n2)c2cc(F)ccc21
active: SR leukemia -23.7% | OVCAR-4 ovarian 3.36% | T-47D breast 2.75% | HCT-116 colon -44.1% | HCC-2998 colon -14.5% | MDA-MB-468 breast -47.4%
inactive: RPMI-8226 leukemia 32.9% | OVCAR-8 ovarian 10.5% | OVCAR-5 ovarian 31.8% | SK-OV-3 ovarian 75% | IGROV1 ovarian 19.8% | OVCAR-3 ovarian 20.3% | HS 578T breast 35% | NCI/ADR-RES ovarian 10.5% | BT-549 breast 44.9% | MDA-MB-435 melanoma 39.8% | SW-620 colon 26.6% | MCF7 breast 27% | KM12 colon 19.1%

Cc1ccc2nc(NC(=O)Nc3cccc(Cl)c3)sc2c1
inactive: SR leukemia 89.9% | RPMI-8226 leukemia 96.7% | OVCAR-8 ovarian 107% | OVCAR-5 ovarian 118% | OVCAR-4 ovarian 99.5% | SK-OV-3 ovarian 102% | IGROV1 ovarian 98.4% | OVCAR-3 ovarian 123% | HS 578T breast 116% | NCI/ADR-RES ovarian 93.9% | T-47D breast 98.5% | BT-549 breast 121% | MDA-MB-435 melanoma 105% | SW-620 colon 106% | MCF7 breast 66.8% | HCT-116 colon 94.7% | HCC-2998 colon 122% | KM12 colon 98.6% | MDA-MB-468 breast 93.8%

Fc1ccc(N2CC(Cn3c(C(F)(F)F)cc4c(Cl)ncnc43)C2)c(F)c1
inactive: RPMI-8226 leukemia 24.2% | OVCAR-5 ovarian 107% | SK-OV-3 ovarian 100% | HS 578T breast 55.1% | NCI/ADR-RES ovarian 11.4% | T-47D breast 56.8% | MDA-MB-435 melanoma 15.9% | MCF7 breast 57.7% | KM12 colon 99.5%
active: SR leukemia -60.9% | OVCAR-8 ovarian -87.6% | OVCAR-4 ovarian -27.1% | IGROV1 ovarian -95.7% | OVCAR-3 ovarian -66.2% | BT-549 breast -84.5% | SW-620 colon -79.6% | HCT-116 colon -92.1% | HCC-2998 colon -91.4% | MDA-MB-468 breast -50.5%

O=C1Nc2cc(-c3ccc(NS(=O)(=O)c4ccc(-c5ccccc5)cc4)cc3)ccc2/C1=C/c1ccc[nH]1
inactive: RPMI-8226 leukemia 21.3% | OVCAR-8 ovarian 52.2% | OVCAR-5 ovarian 61.7% | OVCAR-4 ovarian 21.3% | SK-OV-3 ovarian 98.2% | IGROV1 ovarian 73% | HS 578T breast 59.4% | NCI/ADR-RES ovarian 62.9% | MDA-MB-435 melanoma 40.3% | HCT-116 colon 20.3% | HCC-2998 colon 50.8% | KM12 colon 34.2%
active: SR leukemia -33.1% | OVCAR-3 ovarian -19.4% | T-47D breast 3.17% | BT-549 breast 3.7% | SW-620 colon 8.95% | MCF7 breast -25.2% | MDA-MB-468 breast -52.5%

COc1cc(C2C(C(=O)OCc3ccccc3)=C(C)Nc3nc4ccccc4n32)cc(OC)c1OC (configuration not stated)
active: OVCAR-4 ovarian 1.46% | NCI/ADR-RES ovarian 6.58% | MDA-MB-435 melanoma -34.7% | MCF7 breast 7.08% | HCT-116 colon 2.8% | MDA-MB-468 breast -38%
inactive: SR leukemia 11.3% | RPMI-8226 leukemia 48.8% | OVCAR-8 ovarian 13.5% | OVCAR-5 ovarian 45.5% | SK-OV-3 ovarian 25.6% | IGROV1 ovarian 44.1% | OVCAR-3 ovarian 12.1% | HS 578T breast 14% | T-47D breast 55.6% | BT-549 breast 14.2% | SW-620 colon 31.4% | HCC-2998 colon 27.8% | KM12 colon 38%

OC(c1ccccc1)(c1ccccc1)C1CCN(c2ccc3nnc(Cl)n3n2)CC1
inactive: RPMI-8226 leukemia 13.8% | OVCAR-8 ovarian 33.9% | OVCAR-5 ovarian 70% | OVCAR-4 ovarian 30.3% | SK-OV-3 ovarian 90.2% | IGROV1 ovarian 39.8% | OVCAR-3 ovarian 42.2% | HS 578T breast 71.1% | NCI/ADR-RES ovarian 18.6% | MDA-MB-435 melanoma 42.1% | SW-620 colon 56.6% | MCF7 breast 10.9% | HCT-116 colon 22.6% | HCC-2998 colon 55.2% | KM12 colon 30.9% | MDA-MB-468 breast 30.4%
active: SR leukemia -22.3% | T-47D breast 9.47% | BT-549 breast 2.56%
